These results are taken from paper PMC5540273 (PLoS ONE, 2017).

In experiment [1] the test system is EPHB6.
The test system of experiment [2] is T1, ERK4.
T1 construct: gene MAPK4

Experiment [3] has as its system T2, ERK3.
T2 construct: gene MAPK6

In experiment [4] the test system is ERBB2.
Experiment [5] concerns T3, ERK8.
T3 construct: gene MAPK15

Experiment [6] deals with FLT3-autoinhibited.
Experiment [7] concerns ERBB3.
The subject of experiment [8] is ERBB4.
Experiment [9] deals with FLT3.
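Note: kd values determined as follow-up on hits from a single-replicate KINOMEscan panel screen.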

The term Kd denotes the concentration at which binding is half-saturated. As for `Nc1ncnc2occ(-c3ccc4c(c3)CCN4C(=O)Cc3cc(F)ccc3F)c12` [GSK2645446], the affinity in [1], expressed as Kd, was 500 nM. In other words, the sub-micromolar range. `FC(F)(F)c1ccccc1-c1cc(-c2c[nH]nc2-c2ccccn2)ccn1` [GW679396]: the affinity in experiment [1], expressed as Kd, was 8500 nM. For the compound `Cc1c(Cn2c3ccccc3n3c(=O)cc(N4CCOCC4)nc23)cccc1C(F)(F)F` [GSK2306394], in [2], the Kd was > 10000 nM.

Turning to `COc1ccc(Nc2nccc(N3CCC(NC(=O)C(C)c4ccc(Cl)cc4)CC3)n2)cc1` (centres unmarked) [GSK1379812], in [1], the Kd was > 10000 nM.

For `CCn1c(-c2c(N)noc2C)nc2cnccc21` [SB-737856], the Kd in [3] was > 10000 nM.

Take `Cn1cncc1-c1cc2c(Nc3ccc(OCc4ccccc4)cc3)ncnc2cn1` [GW281179]: the Kd in experiment [4] worked out at 17 nM. That is a double-digit nanomolar value. Turning to `COC(=O)C(NC(=O)NC1CCN(c2ccnc(Nc3ccc(F)cc3)n2)C1)c1ccccc1` (centres unmarked) [GSK1379712], the affinity in experiment [1], expressed as Kd, was 58 nM. This counts as double-digit nanomolar. Take `Cc1cccc2c(-c3ccncn3)c(-c3ccc(F)cc3)nn12` [GW515532]: the Kd in experiment [5] was > 10000 nM. For `CC(=O)c1c(C)c2cnc(Nc3ccc(N4CCNCC4)cn3)nc2n(C2CCCC2)c1=O`, the Kd in experiment [3] was > 10000 nM. As for `Cn1cnc2c(N)ncnc21` [SKF-97623], the Kd in [6] is > 10000 nM. For `Cc1nccc(-c2c(-c3ccc(F)cc3)ncn2CCCN2CCOCC2)n1.Cl` [SB-282975], the Kd in experiment [2] is > 10000 nM.

In experiment [4], `COc1cc2ncnc(Nc3cccc(Br)c3)c2cc1OC.Cl` [GI230329] registered a Kd of 85 nM.

`CS(=O)(=O)CCNCc1nc(-c2ccc3ncnc(Nc4ccc5c(cnn5Cc5ccccc5)c4)c3c2)cs1.Cl.Cl` [GW569716]: the values for the Kd in experiment [4], in [7] and in experiment [8] were 1.1 nM, 69 nM and 8.2 nM, respectively. Regarding `O=C(Nc1n[nH]c2nc(-c3cccs3)c(Br)cc12)C1CC1` [SB-735297], the Kd in experiment [5] is 130 nM; in experiment [9], 150 nM.
